# From the supplement of paper PMC3334620
# In all, about 33,000 sequences were measured (“E-score (-0.5 to 0.5)”: median about -0.016, highest 2% from about 0.3 on). Only a selection was taken, and the highest values are over-represented in it overall.
# Biological target: T1, Yer184c (UniProt P39961)
# T1 sequence: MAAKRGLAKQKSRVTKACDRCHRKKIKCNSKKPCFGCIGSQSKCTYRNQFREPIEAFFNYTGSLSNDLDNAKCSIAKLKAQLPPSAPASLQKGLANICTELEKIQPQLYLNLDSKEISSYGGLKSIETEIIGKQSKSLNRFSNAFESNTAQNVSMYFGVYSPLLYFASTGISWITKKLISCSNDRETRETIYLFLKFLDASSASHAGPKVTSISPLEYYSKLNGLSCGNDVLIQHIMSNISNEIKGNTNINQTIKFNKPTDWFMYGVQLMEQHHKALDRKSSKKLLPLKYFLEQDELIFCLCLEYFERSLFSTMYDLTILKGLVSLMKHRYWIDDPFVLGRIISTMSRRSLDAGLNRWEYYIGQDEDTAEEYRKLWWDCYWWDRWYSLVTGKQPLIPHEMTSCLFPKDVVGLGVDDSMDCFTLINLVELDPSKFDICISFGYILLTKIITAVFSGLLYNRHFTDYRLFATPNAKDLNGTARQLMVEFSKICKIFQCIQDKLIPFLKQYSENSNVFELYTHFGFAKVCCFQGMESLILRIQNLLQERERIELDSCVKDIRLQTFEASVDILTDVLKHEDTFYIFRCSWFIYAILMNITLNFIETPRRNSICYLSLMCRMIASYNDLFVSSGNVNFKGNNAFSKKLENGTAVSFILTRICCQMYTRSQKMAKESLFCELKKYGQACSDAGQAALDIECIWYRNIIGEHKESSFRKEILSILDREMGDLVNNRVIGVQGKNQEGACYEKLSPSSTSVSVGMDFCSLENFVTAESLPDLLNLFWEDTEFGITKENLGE
# Experiment: PBM E-score (8-mer binding enrichment) (E-score (-0.5 to 0.5)); higher = stronger / more preferred TF binding
# Conditions: protein concentration: 100 nM; construct: GST-full length
# Protocol: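 Universal 'all 10-mer' protein binding microarrays (Agilent AMADID 015681) probed with GST-tagged S. cerevisiae TFs (full-length or DBD) made by in vitro transcription/translation (PURExpress), about 100-200 nM. Bound TF was detected with fluorescent anti-GST. Each ungapped 8-mer (which stands for itself and its reverse complement) is scored by the PBM enrichment score (E-score), a modified Wilcoxon-Mann-Whitney statistic from -0.5 to +0.5, computed with the Universal PBM Analysis Suite. Scale: above 0.35 generally sequence-specific binding.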
row,Sequence,PBM E-score
1,ATCCGCGA,0.105
2,ACTTAACA,-0.00053
3,AGCCGGGC,0.172
4,ATTTAGAC,0.121
5,CGGCTTCA,0.345
6,GAATTATA,0.193
7,CAAAGATC,0.154
8,CCATAACC,-0.184
9,CAGGAAAC,0.117
10,ATGTTCCA,0.016
11,GCGCCGCC,0.122
12,AAATTCCA,0.216
13,TATGTACA,-0.0329
14,ATTTATTC,0.329
15,CTCATTAA,0.067
16,GCGGTTGA,0.113
17,CGAGCTCG,0.308
18,AGGTCCGA,0.197
19,CCCTCAAG,-0.297
20,TCCCGGCA,0.256
21,CCATCTAC,-0.15
22,CGGTCCGA,0.335
23,GCGGAATA,0.205
24,ACATCCGA,0.346
25,ATCGGCAT,0.267

row,Sequence,PBM E-score
1,CTCGGAAC,0.358
2,CAGCCTGA,-0.0443
3,CGCCGGCC,0.35
4,GCCTTAAC,-0.171
5,CAGTAGAA,-0.069
6,GCTCAAAA,0.199
7,CCCCGAAC,-0.00623
8,GTACGGAA,0.28
9,GGCGGCGA,0.0554
10,ATTAAAAG,0.172
11,GAGTCAGC,-0.101
12,GGGCGACC,-0.167
13,CGGCCGGC,0.42
14,ATTAACCG,0.335
15,GTCGCGAA,0.00034
16,CTCGGCAC,0.31
17,ACCGGATG,0.307
18,CCCCGGAA,0.151
19,CATGGTGC,-0.169
20,CAGCGTCC,-0.0361
21,ATCCTATG,-0.0991
22,CCGGAACG,0.329
23,ACTTCATA,-0.0295
24,ACTGGGTC,-0.271
25,TGCCGAAA,0.371

row,Sequence,PBM E-score
1,AACGAACT,0.0561
2,TAACCATA,-0.0927
3,ACGGATAG,0.139
4,GTAGTGGA,0.177
5,CATCTGCA,-0.0527
6,AAATAAAG,0.045
7,CCTAATGC,-0.233
8,CGCGGAAA,0.325
9,AGTGCTTG,-0.109
10,CGTTTCAC,0.135
11,ACGGCGCC,0.122
12,CGGTAAAC,0.216
13,ACCGAGCA,0.225
14,CGTGGCAA,-0.0803
15,CAGCCGCC,0.0636
16,ATCTCTTC,0.0858
17,CGATAAAA,0.333
18,AATGTTCG,0.0469
19,TCCTGCAA,-0.0596
20,ATTTTCGA,0.121
21,CACAGAAC,-0.13
22,ATCCGAGC,0.219
23,AACAACCT,-0.0961
24,CAGTGGCC,-0.0943
25,ATAATTAC,0.265

row,Sequence,PBM E-score
1,CCCGAAAA,0.263
2,AAAATCCA,-0.0451
3,GTTTAATA,0.155
4,GTCCGAGA,0.333
5,GTTATAAA,0.0949
6,GCGGAAAC,0.0908
7,ATTATCCG,0.36
8,ATACGCGG,-0.0243
9,ACCCGGCT,0.22
10,GCTTTTCC,0.109
11,GTAAGGAA,-0.0396
12,CAGGGCTC,-0.226
13,CCTGGTAC,-0.0559
14,GTCGCCTA,-0.157
15,AAACCGGT,0.216
16,CTCGGCCA,0.204
17,CATCAATC,-0.0552
18,TTATACAA,0.313
19,GGGTTAGA,-0.134
20,CAAGTAGC,-0.216
21,GCGGACCA,0.243
22,AGTCGGCC,0.135
23,ATATTGCG,-0.0525
24,ACTTGCCG,0.142
25,AAGCGACA,-0.0772

row,Sequence,PBM E-score
1,CAAAACCG,0.116
2,ACACGGAA,0.295
3,GCGGATTA,0.0175
4,CGCCGGTC,0.228
5,CAAGCCTG,-0.271
6,CGGATAAC,0.34
7,AACGGAAC,0.333
8,AGGGAAAT,-0.166
9,TCGCACAA,-0.0958
10,CGGCACCA,0.256
11,ACCGAACA,0.259
12,CGGAGCCC,-0.177
13,CACGGCCA,0.131
14,GCTTCCTA,0.0691
15,CTCGGCTC,0.237
16,GTCAATAA,0.158
17,CTCCGGTA,0.218
18,AATAGCGG,0.0178
19,CCGACTGA,0.00051
20,GTATATAC,-0.0816
21,GCGGGAAA,0.223
22,ACCGAACG,0.235
23,ATATGATA,0.325
24,AGGGCAAC,-0.00172
25,CACCGAGC,0.231

row,Sequence,PBM E-score
1,GTCCCCGA,-0.142
2,GAAAGCTA,0.00964
3,AGAACAGA,0.0872
4,GGCCGGAA,0.338
5,ACCCTAGC,-0.109
6,AGGCATGG,-0.0826
7,AACGCCAG,0.0264
8,CCGGAATA,0.339
9,GAGGGAGC,-0.277
10,CAGCTTCG,-0.0525
11,TCCGGCGA,0.38
12,GGGTAAAA,0.143
13,CGCCGGAG,0.222
14,CATCCGGG,0.223
15,CCTCGGCC,0.257
16,AGACCTAT,0.0227
17,CCGGCTAG,0.277
18,ACAATCGT,-0.28
19,ACAAAACT,0.144
20,ACCTTTTC,-0.076
21,AATCGGGT,0.173
22,AATTCCGT,0.328
23,CGGCATTA,0.416
24,ATTTATCG,0.103
25,ATCCGGCG,0.321

row,Sequence,PBM E-score
1,AGAGCCGC,0.0235
2,AGGAGCGA,-0.0501
3,AAGTGGGA,0.034
4,AAGAAATA,0.163
5,ATGCATTA,0.0989
6,CGAAACCG,0.253
7,AGAGAACG,0.0412
8,GCAGGACA,0.11
9,GAGCCGGA,0.328
10,ACCGAACC,0.0575
11,CCGGTAAC,0.259
12,TTAATAAA,0.328
13,AGCTTGGA,-0.226
14,CTTTATAA,0.0517
15,GGCCGAGA,0.348
16,GGGATAAC,-0.0432
17,ACCGCATG,0.0226
18,ATCGGCAC,0.27
19,AAATCGGT,0.0224
20,GAATATAA,0.085
21,ATTTCCCA,0.107
22,TGGCTTAA,0.175
23,ATCCGTTA,0.367
24,CCGAGCCA,0.219
25,TTAGCTAA,0.0769

row,Sequence,PBM E-score
1,AGTTCCTG,-0.18
2,CTTAGCAA,0.0294
3,TATTCGCA,0.0122
4,AACCCGGC,0.329
5,ATATGGCA,-0.15
6,TATCCGAA,0.386
7,AGCTCCGC,0.127
8,GGCGCCGA,0.337
9,GATATACA,0.128
10,GCCGAGGC,0.386
11,CCTTACCG,0.114
12,GTCCCGGA,0.318
13,GTGATAAA,0.179
14,GATTCCGA,0.33
15,GAATAGGA,0.0511
16,GAGCCGCC,0.0613
17,CGAACTAC,0.0997
18,GCTACTTA,-0.201
19,GAGCCGAC,0.0364
20,CAGCCGCA,-0.134
21,ATTGTTTG,0.137
22,TGCGGAAA,0.184
23,ATCACAAT,0.0634
24,GCTCCAAA,-0.0747
25,AGCCGTAG,0.155

row,Sequence,PBM E-score
1,CATGGAGC,-0.175
2,CTCGGCGC,0.357
3,AACGCGGA,0.178
4,CCACCGGG,-0.00255
5,CGGAATAC,0.353
6,ATAAAAAA,0.289
7,TCACGGCA,0.096
8,GAATGCTC,-0.157
9,AAGAGGCC,-0.172
10,CCCGCGGC,0.35
11,ACGGTAAG,-0.00751
12,TGGGATAA,-0.0513
13,CAGTGGAC,-0.0743
14,AGTACTGC,-0.177
15,AATCCGAA,0.0989
16,CCGGAACC,0.363
17,ATTTTTCG,0.314
18,AGCTTTTC,0.0452
19,ATTTCGGG,0.157
20,ATCGGAAA,0.344
21,ATTGCGTC,-0.0563
22,TCGGTAGA,0.307
23,GACCGGAA,0.232
